RECQ1 inh = qHTS Assay for Inhibitors of RecQ-Like Dna Helicase 1 (RECQ1); 0.54% of 240,000 active; RECQ1 DNA unwinding, red fluorescence kinetic read; ATP-dependent DNA helicase Q1 (Homo sapiens), P46063; Potency, µM (doses to about 57.3 µM), without a hit: at the top dose activity, negative = inhibition, hits mostly inhibitors;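 further: plate controls were vehicle for no effect and no enzyme for full effect; nearly all actives have a fitted effect of over 30% in size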
Target sequence (P46063 whole entry, looked up): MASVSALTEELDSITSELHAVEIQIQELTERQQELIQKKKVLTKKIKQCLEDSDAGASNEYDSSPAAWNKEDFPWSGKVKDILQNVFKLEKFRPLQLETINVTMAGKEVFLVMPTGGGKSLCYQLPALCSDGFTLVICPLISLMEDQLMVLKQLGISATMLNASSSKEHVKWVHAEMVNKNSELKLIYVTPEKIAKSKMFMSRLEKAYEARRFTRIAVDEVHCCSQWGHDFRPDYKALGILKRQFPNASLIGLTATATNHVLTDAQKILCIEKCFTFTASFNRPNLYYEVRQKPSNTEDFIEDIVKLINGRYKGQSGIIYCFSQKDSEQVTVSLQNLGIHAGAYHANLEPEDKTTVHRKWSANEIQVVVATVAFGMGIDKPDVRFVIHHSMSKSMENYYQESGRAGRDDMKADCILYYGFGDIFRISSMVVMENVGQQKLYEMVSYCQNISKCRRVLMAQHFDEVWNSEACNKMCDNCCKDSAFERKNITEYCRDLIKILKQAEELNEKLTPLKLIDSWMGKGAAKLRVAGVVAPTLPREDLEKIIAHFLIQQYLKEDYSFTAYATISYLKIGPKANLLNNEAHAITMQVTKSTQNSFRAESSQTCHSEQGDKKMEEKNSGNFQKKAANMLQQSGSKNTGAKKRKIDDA
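50 nM RECQ1T1 preincubated 15 min with compound in Tris pH 8.0 buffer with MgCl2, DTT, Tween-20 and 2.5 ug/ml poly(dI-dC); started with 200 nM TAMRA/BHQ-2 forked duplex and 2 mM ATP. Unwinding read as fluorescence (525/598 nm), two reads 2 h apart.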
APEX1 inh = qHTS Assay for Inhibitors of the Human Apurinic/apyrimidinic Endonuclease 1 (APE1); AID 2517, 2012; DNA repair nuclease/redox regulator APEX1 (Homo sapiens), P27695; 0.35% of 350,000 active; Potency, µM (series often up to 65.8 µM), without a hit: top-dose activity change, negative = inhibition, most hits filed as inhibitors; recombinant APE1, TAMRA/BHQ-2 abasic DNA cleavage fluorescence;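 further: plate controls were vehicle for no effect and reference inhibitor for full effect; nearly all actives have a fitted effect of over 55% in size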
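Endonuclease cleavage of a quenched abasic-site DNA duplex (50 nM) by APE1 (0.75 nM) was tracked by TAMRA dequenching. Compounds were preincubated with enzyme 15 min at room temperature; data normalized to buffer-only and DMSO wells plus NSC13755 control.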
BLM helicase inh = qHTS Assay for Inhibitors of Bloom's syndrome helicase (BLM); RecQ-like DNA helicase BLM (Homo sapiens), P54132; Potency, µM (highest dose often 56.1 µM), for inactives: at the top dose activity change, negative = inhibition, most hits filed as inhibitors; 0.2% of 350,000 active; AID 2528, 2010; recombinant BLM DNA unwinding, fluorescence dequenching;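 further: plate controls were vehicle for no effect and no enzyme for full effect; nearly all actives have a fitted effect of over 35% in size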
L3MBTL1 block = qHTS Assay for the Inhibitors of L3MBTL1. Lethal(3)malignant brain tumor-like protein 1 (Homo sapiens), Q9Y468. AlphaScreen L3MBTL1–H3K9me1 peptide binding. Potency, µM (series often up to 57.1 µM), without a hit: top-dose activity, negative = inhibition, actives largely listed as inhibitors. 0.66% of 230,000 active; further: nearly all actives have a fitted effect of over 60% in size
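Displacement of a biotinylated histone H3(1-15) peptide monomethylated at Lys9 (75 nM) from L3MBTL1 (50 nM) was measured by AlphaScreen after a 30 min room-temperature compound incubation; cefsulodin titration served as intraplate control.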
WRN inhibitor = qHTS for Inhibitors of WRN Helicase; WRN helicase unwinding, fluorescent forked duplex, kinetic; Bifunctional 3'-5' exonuclease/ATP-dependent helicase WRN (Homo sapiens), Q14191; Potency, µM (doses to about 114 µM), without a hit: at the highest dose activity change, negative = inhibition, hits mostly inhibitors; 0.46% of 360,000 active; further: nearly all actives have a fitted effect of over 55% in size
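Kinetic fluorescence helicase assay: unwinding of a quenched forked DNA duplex (100 nM final) with 2 mM ATP final raises red fluorescence (525/598 nm). Compounds sat 15 min at room temperature with 20 nM WRN beforehand.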
* hit, by the source's call; i = inactive; u = inconclusive; x = not tested or not shown; [ ] = remark or other dose. Most compounds without a hit are left out; they make up all but 0.92% or so of the library. The call rests on the fitted dose curve; in most records, active means well fitted curve in the direction sought with a large enough effect; inconclusive means small, poorly fitted or top-dose-only effect, or another doubt; inactive means no such curve, though single readings can be large; an effect the other way counts as inactive or inconclusive. Unless noted, on the % scale 0 is the no-effect control and ±100 the full control effect; potency means the concentration at half of the fitted maximal effect.

SMILES | RECQ1 inh | APEX1 inh | BLM helicase inh | L3MBTL1 block | WRN inhibitor
COc1cc(NCCCCC(C)N)c2nccc(C)c2c1 (stereo unspecified) | x | x | x | x | -7%
Cc1ccc(S(=O)(=O)N2[C@@H](c3ccc(C(C)(C)C)cc3)C(C(=O)O)=CC[C@H]2c2ccc(C(C)C)cc2)cc1 | x | -39% | x | -13% | 56µM*
CNC1=C(Br)C(=O)c2ccncc2C1=O | 0% | u | 14µM* | x | x
COc1ccc(/C=C2\SC(=O)NC2=S)cc1OC | 32µM* | u | -18% | -11% | u
CC(C)Nc1nc(C#N)nc(Nc2ccccc2)n1 | -13% | -1% | -14% | x | x
O=C(N/N=C/c1cccc2cccnc12)c1ccccc1O | -1% | -3% | -5% | 6.3µM* | -4%
Cc1[nH]n(-c2ccccc2)c(=O)c1N=Nc1c(O)cc(S(=O)(=O)N(C)C)c2ccccc12 | x | 19% | x | 7.9µM* | -4%
COc1ccc(-c2coc3cc(O)ccc3c2=O)cc1 | 0% | -4% | 0% | x | -4%
COc1ccc(C(=O)N2CCC3(CCN(C(=O)Nc4ccccc4)CC3)CC2)cc1 | i | 3% | -6% | x | x
O=C1/C(=C\c2ccco2)SC(=S)N1c1ccccc1 | 8% | 22µM* | -1% | u | -21%
S=c1[nH]nc(-c2ccccn2)n1/N=C/c1c(Cl)cccc1Cl | 1% | 7% | 0% | 20µM* | -24%
O=C(O)c1ccccc1NS(=O)(=O)c1ccc(N/N=C/c2ccc(O)c(O)c2)c([N+](=O)[O-])c1 | x | x | x | x | 11µM*
CC(C)NC(=O)N1CCCC2(CCN(C(=O)c3ccncc3)CC2)C1 | i | -1% | 0% | x | x
O=C(CSc1nnc(-c2cccc(S(=O)(=O)N3CCCC3)c2)n1-c1ccccc1)Nc1ccc(Cl)cc1 | x | -3% | x | x | x
Cc1ccc2c(c1C)NC(C(=O)O)C1CC=CC21 (stereo unspecified) | 5µM* | u | 18µM* | 5µM* | 40µM*
N#CC(C#N)=Cc1ccc(OC(=O)c2ccccn2)cc1 | -2% | -1% | -3% | 25µM* | -8%
Cc1ccsc1/C=C/C1=Cc2c(sc(NC(=O)CSc3n[nH]c(N)n3)c2C#N)C(C)(C)C1 | u | -12% | u | x | -4%[11.6 µM]
Oc1c(Br)cc(Br)cc1/C=N/n1c(-c2ccccc2)n[nH]c1=S | x | -4% | -6% | 10%[2.29 µM] | -18%
CN(C)c1ccc(NC(=S)c2ccccn2)cc1 | -7% | 2% | -1% | 32µM* | -25%
CCOC(=O)[C@@](C)(N)Cc1ccc(O)c(O)c1 | x | 1%[21 µM] | x | x | x
Cc1ccc(NS(=O)(=O)c2cc([N+](=O)[O-])ccc2NNC(=S)Nc2cc(C)ccc2C)c(C)c1 | -17% | 21% | -13% | u | -23%
Cc1ccnc2c1ccc1ccccc12 | x | 6% | -9% | x | 1%
CCCCSc1nc2c(cc1C#N)CCC2 | -2% | -1% | -8% | 48% | 0%
CCOC(=O)C1CCN(c2nc(N)c3c(N)nc(SCC(=O)O)cc3c2C#N)CC1 | u | u | 25µM* | 25µM* | 45µM*
O=[N+]([O-])c1cc(Cl)ccc1Nc1ccccc1 | x | 0% | -4% | 28µM* | -10%
SMILES | RECQ1 inh | APEX1 inh | BLM helicase inh | L3MBTL1 block | WRN inhibitor
CC[C@H](C)[C@H](NC(=O)[C@H](CCC(=O)O)NC(=O)CNC(=O)[C@@H](NC(=O)[C@@H]1CCCN1C(=O)[C@@H](NC(=O)[C@@H]1CCCN1C(=O)[C@@H]1CCCN1C(=O)[C@H](CC(N)=O)NC(=O)[C@H](CC(N)=O)NC(=O)[C@@H](NC(=O)[C@H](CCSC)NC(=O)[C@H](Cc1c[nH]c2ccccc12)NC(=O)CNC(=O)[C@@H](NC(=O)[C@H](CCC(N)=O)NC(=O)[C@@H](N)CCC(=O)O)[C@@H](C)CC)[C@@H](C)O)[C@@H](C)CC)C(C)C)C(=O)O | -13% | -8% | 0% | x | x
O=C1C=C(O)c2c(O)cccc2C1=O | u | u | -2% | x | x
CCOc1cccc(CNc2ccc(O)cc2)c1OCc1ccccc1Cl | i | 1% | u | 40µM* | u
[O-][n+]1onc2c1CCC(=N/O)/C2=N\Nc1ccccc1 | u | u | 32µM* | u | x
CO/N=C(\C(=O)N[C@@H]1C(=O)N2C(C(=O)OCOC(=O)C(C)(C)C)=C(/C=C\c3scnc3C)CS[C@H]12)c1csc(N)n1 | x | -3% | x | x | x
CCN(CC)c1ccc(C(=O)N2CCC(c3c[nH]c4ccccc34)(c3c[nH]c4ccccc34)CC2)cc1 | x | x | -4% | x | x
Cc1ccc(N2C(=O)/C(=C\c3ccco3)SC2=S)cc1 | -6% | -4% | -25% | -13% | u
Nc1nnc(CC(=O)N/N=C/c2cc([N+](=O)[O-])cc(Br)c2O)s1 | u | -7% | -6% | u | 56µM*
CSc1nc(=S)c2[nH]c(=S)[nH]c2[nH]1 | 10% | 0% | -4% | -2% | 50µM*
S=c1[nH]nc(-c2ccccn2)n1/N=C/c1cccs1 | -3% | 5% | 0% | 28µM* | 19%
COc1cc(C)cc(C(=O)O)c1C1=C(O)c2cccc(O)c2C(=O)C1=O | u | 35µM* | -11% | x | u
NC(=Nc1ccc(N)cc1)C(N)=Nc1ccc(N)cc1 | i | 0% | -1% | 32µM* | 2%
CS[C@@H]1SC[C@H]2C(=O)N(C)C(C(C)C)C(=O)OC[C@@H](NC(=O)c3cnc4ccccc4n3)C(=O)N[C@@H](C)C(=O)N(C)[C@H]1C(=O)N(C)C(C(C)C)C(=O)OC[C@@H](NC(=O)c1cnc3ccccc3n1)C(=O)N[C@@H](C)C(=O)N2C (stereo partly specified) | 10µM* | u | 26% | x | x
Cc1cc(/C=C2\SC(=O)N(C)C2=O)c(C)n1-c1ccc(O)cc1 | x | -20% | -6% | 0% | 12%
O=C(c1cnccn1)N1CCC2(CC1)CN(C(c1ccccc1)c1ccccc1)C2 | -9% | 22% | 3% | x | x
O=C(Sc1n[nH]c(=O)[nH]c1=O)c1ccccc1 | x | x | x | x | 18µM*
CCOC(=O)[C@H](CCc1ccccc1)N[C@@H](C)C(=O)N1Cc2ccccc2C[C@H]1C(=O)O | x | 0% | x | x | 4%
O=C(N[C@@H]1C/C=C\C[C@@H](CC(=O)N(CCO)Cc2ccccc2)C(=O)NCCOC1=O)OCC1c2ccccc2-c2ccccc21 | x | 24µM* | x | -6% | -29%
COC(=O)c1ccccc1NS(=O)(=O)c1cc2c(cc1C)N(C)CCO2 | x | x | 2% | x | x
Cn1nc(-c2ccccn2)nc2c(=O)n(C)c(=O)nc1-2 | 4.5µM* | u | 1µM* | x | -8%
COc1c(O)c(O)cc2c1oc1c3ccccc3oc(=O)c21 | 11µM* | 28µM* | 14µM* | x | x
NC(CCCCCP(=O)(c1ccccc1)c1ccccc1)C(=O)O (stereo unspecified) | -14% | 14µM* | -8% | 13% | -33%
